Residual activity data for one compound are collected here from ChEMBL document CHEMBL2218924, “A broad activity screen in support of a chemogenomic map for kinase signalling research and drug discovery” (Biochem J, 2013).

Assay [1] concerns the target T1, Serine/threonine-protein kinase TBK1 (Homo sapiens) (UniProt Q9UHD2).
T1 sequence (whole entry): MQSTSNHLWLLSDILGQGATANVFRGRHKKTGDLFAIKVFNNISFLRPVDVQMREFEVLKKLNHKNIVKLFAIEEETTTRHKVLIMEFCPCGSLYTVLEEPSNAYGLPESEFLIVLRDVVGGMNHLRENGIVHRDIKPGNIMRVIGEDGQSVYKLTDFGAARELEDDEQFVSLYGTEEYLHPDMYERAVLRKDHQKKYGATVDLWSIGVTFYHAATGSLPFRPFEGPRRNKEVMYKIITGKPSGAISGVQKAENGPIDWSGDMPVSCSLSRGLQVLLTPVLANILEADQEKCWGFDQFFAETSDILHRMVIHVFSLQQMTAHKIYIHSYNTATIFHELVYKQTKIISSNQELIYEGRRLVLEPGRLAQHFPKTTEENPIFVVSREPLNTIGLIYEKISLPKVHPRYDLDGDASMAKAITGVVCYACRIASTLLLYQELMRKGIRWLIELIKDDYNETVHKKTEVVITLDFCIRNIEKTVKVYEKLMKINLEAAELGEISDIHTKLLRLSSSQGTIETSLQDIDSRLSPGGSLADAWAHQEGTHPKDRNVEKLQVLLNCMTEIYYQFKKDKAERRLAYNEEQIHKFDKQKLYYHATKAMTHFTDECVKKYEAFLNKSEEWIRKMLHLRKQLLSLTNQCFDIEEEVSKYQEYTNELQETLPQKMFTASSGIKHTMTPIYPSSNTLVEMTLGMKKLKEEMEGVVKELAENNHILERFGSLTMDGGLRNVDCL
Particulars: at 10 µM.

Assay [2] deals with T2, TGF-beta receptor type-1 (Homo sapiens) (UniProt P36897).
T2 sequence (whole entry): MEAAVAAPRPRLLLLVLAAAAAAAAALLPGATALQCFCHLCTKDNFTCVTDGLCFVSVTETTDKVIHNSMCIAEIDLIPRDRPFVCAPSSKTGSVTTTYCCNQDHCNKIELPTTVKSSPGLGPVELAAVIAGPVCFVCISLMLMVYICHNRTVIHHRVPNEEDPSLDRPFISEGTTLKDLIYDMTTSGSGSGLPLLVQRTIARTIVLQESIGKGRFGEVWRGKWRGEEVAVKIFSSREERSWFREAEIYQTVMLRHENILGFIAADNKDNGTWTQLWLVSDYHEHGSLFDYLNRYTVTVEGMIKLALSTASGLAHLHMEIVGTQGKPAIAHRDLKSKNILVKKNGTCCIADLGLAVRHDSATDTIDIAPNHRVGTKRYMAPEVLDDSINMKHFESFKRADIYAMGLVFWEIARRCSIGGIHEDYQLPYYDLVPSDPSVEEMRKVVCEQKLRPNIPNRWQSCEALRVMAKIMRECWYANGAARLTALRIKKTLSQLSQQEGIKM
Particulars: at 1 µM.

Assay [3] addresses T2, TGF-beta receptor type-1 (Homo sapiens). As to conditions: at 10 µM.
Assay [4] concerns the target Insulin-like growth factor 1 receptor (Homo sapiens) (UniProt P08069). As to conditions: at 1 µM.
For assay [5] the target is unchanged. Particulars: at 10 µM.
Assay [6] concerns the target T3, Inhibitor of nuclear factor kappa-B kinase subunit alpha (Homo sapiens) (UniProt O15111).
T3 sequence (whole entry): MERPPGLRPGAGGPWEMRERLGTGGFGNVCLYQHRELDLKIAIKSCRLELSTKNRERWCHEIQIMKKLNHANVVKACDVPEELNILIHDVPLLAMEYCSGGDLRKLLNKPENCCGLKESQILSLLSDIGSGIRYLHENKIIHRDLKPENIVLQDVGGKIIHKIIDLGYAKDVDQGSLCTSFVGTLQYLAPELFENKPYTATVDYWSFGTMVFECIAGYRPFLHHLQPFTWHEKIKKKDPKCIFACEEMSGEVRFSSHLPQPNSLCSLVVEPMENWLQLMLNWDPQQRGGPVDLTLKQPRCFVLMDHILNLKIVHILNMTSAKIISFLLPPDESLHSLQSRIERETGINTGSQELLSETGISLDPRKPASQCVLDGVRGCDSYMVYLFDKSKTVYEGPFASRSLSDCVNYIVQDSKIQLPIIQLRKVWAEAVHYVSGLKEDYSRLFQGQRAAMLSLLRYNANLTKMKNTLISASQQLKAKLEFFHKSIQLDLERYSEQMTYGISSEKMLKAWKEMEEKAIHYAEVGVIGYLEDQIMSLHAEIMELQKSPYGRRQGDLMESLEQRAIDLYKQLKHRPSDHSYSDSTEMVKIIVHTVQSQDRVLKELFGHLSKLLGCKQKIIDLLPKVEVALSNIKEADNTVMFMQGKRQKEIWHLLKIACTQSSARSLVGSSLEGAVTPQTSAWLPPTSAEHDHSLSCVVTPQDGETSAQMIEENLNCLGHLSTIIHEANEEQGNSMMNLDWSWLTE
Particulars: at 1 µM.

Assay [7] deals with T3, Inhibitor of nuclear factor kappa-B kinase subunit alpha (Homo sapiens). Particulars: at 10 µM.
The target in assay [8] is T4, Inhibitor of nuclear factor kappa-B kinase subunit beta (Homo sapiens) (UniProt O14920).
T4 sequence (whole entry): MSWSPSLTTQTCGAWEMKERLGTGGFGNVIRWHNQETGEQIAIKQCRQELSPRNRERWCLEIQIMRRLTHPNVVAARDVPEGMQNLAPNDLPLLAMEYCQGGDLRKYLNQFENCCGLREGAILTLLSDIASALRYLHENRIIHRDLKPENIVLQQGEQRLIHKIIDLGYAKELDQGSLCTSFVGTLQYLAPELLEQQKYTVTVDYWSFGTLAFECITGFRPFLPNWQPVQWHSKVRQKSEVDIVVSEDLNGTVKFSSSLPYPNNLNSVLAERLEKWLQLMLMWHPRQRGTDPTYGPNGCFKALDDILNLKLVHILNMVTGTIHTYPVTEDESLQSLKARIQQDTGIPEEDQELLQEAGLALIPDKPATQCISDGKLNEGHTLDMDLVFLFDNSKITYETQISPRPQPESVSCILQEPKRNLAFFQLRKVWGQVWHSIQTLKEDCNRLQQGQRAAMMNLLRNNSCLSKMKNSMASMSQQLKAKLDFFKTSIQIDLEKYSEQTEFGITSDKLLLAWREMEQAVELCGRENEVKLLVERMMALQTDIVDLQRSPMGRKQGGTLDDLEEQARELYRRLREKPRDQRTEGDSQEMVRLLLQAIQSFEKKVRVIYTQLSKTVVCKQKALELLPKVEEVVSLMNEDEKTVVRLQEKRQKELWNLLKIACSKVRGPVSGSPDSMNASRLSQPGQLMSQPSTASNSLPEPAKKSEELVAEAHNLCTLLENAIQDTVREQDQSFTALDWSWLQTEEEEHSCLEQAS
As to conditions: at 1 µM.

The target of assay [9] is T4, Inhibitor of nuclear factor kappa-B kinase subunit beta (Homo sapiens). Particulars: at 10 µM.
The target of assay [10] is Insulin receptor (Homo sapiens) (UniProt P06213). Particulars: at 1 µM.
Insulin receptor (Homo sapiens), sequence (P06213 28-758 limits assumed): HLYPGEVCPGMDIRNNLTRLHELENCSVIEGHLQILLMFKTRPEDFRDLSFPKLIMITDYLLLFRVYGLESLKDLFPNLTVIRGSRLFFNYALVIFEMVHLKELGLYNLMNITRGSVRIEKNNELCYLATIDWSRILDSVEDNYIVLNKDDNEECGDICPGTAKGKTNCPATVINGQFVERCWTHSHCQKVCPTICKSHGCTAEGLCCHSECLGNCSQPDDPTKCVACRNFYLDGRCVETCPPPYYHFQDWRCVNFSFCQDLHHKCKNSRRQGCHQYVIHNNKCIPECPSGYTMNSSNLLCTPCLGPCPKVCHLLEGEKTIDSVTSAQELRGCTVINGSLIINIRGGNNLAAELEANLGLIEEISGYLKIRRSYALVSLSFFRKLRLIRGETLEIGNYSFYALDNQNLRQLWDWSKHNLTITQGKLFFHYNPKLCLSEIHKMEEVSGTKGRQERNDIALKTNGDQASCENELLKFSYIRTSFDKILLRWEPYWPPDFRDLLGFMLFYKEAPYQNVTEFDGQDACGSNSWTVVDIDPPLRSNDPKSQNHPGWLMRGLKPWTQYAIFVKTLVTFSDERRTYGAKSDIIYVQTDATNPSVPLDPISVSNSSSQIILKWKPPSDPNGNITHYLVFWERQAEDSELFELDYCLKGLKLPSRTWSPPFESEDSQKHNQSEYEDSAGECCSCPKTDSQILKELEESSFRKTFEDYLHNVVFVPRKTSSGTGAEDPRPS
Insulin receptor (Homo sapiens), sequence (P06213 763-1382 limits assumed): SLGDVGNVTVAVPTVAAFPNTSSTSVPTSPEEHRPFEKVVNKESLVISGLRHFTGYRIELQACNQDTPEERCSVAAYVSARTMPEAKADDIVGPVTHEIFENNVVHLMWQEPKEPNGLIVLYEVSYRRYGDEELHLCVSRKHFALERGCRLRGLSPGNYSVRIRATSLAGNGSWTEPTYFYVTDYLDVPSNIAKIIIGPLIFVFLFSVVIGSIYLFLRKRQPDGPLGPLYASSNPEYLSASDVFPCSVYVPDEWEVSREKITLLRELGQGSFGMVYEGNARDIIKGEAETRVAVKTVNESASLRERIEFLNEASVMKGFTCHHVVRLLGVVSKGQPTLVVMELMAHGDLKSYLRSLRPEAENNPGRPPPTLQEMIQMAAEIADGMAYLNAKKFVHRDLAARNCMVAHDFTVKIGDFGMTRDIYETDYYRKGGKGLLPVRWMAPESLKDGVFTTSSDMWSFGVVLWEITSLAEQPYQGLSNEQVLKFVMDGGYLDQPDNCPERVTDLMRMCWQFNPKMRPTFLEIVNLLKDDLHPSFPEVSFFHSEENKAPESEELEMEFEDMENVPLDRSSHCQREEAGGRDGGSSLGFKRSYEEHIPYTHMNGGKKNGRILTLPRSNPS

Insulin-like growth factor 1 receptor (Homo sapiens), sequence (P08069 31-736 limits assumed): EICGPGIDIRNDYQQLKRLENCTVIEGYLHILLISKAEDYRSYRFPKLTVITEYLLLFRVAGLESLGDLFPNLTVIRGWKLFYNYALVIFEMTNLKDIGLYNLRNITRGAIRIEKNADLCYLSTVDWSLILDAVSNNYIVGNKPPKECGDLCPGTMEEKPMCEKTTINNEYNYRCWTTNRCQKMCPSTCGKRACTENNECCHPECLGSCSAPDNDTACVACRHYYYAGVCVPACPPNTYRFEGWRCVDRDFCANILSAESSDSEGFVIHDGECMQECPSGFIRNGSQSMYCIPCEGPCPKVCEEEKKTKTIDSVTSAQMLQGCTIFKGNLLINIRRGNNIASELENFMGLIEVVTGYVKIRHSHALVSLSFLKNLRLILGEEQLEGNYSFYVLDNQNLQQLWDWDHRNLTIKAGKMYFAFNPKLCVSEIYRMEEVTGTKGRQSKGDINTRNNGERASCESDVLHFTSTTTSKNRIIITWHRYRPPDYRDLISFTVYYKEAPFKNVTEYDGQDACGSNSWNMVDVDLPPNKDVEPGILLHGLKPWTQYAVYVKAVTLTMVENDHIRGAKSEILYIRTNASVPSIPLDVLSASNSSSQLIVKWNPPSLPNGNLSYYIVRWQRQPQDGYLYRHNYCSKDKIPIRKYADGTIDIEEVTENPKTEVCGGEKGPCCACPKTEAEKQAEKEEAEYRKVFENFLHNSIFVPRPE
Insulin-like growth factor 1 receptor (Homo sapiens), sequence (P08069 741-1367 limits assumed): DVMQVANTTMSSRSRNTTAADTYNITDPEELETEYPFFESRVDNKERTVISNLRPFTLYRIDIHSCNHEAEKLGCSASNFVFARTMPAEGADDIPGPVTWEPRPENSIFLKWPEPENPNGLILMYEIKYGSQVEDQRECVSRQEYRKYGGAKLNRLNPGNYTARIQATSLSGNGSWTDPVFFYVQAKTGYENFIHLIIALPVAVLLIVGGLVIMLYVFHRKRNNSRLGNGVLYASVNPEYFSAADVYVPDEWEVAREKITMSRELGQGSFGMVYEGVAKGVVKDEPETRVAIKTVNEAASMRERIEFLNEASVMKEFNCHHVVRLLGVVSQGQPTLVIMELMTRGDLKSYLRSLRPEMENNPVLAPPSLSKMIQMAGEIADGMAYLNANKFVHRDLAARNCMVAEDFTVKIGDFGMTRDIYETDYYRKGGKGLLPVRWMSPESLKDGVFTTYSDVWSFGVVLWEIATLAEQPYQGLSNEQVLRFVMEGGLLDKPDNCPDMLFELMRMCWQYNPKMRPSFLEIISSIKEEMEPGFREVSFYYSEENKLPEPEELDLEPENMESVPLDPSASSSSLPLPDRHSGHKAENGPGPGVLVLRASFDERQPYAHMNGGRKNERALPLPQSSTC

For `CO[C@H]1[C@@H](OC)C[C@H](C)[C@@H](OC)C2=CC(=O)C=C(NC(=O)/C(C)=C/C=C/[C@H](OC)[C@@H](OC(N)=O)/C(C)=C/[C@@H]1C)C2=O`, the residual activity in assay [1] was found to be 69%; in assay [2], 99%; in [3], 89%; in [4], 106%; in assay [5], 96%; in assay [6] it was 85%. In addition, the residual activity in assay [7] was found to be 113%; in assay [8], 111%; in [9] it was 107%; in [10], 109%.
